Among the data in PubChem BioAssay (NCI) are growth values, retold here.

Among the test systems are DU-145 prostate; MALME-3M melanoma; MDA-MB-231 breast; RXF 393 renal; SF-268 CNS; SF-295 CNS; SF-539 CNS; UACC-257 melanoma; M14 melanoma.
Common to all, as to assay: NCI-60 one-dose screen, 48 h (100 = growth as untreated, 0 = no growth, -100 = all killed)
Common to all, as to conditions: 10 µM unless noted

Structures are written as SMILES. This is part of a sample that, as a whole, favours compounds with a hit. Of some 83,000 tested, about 20% had one in any assay.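 The endpoint reported here, percent growth, reads 100 for growth as untreated, 0 for no net growth and -100 for all cells dead.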 Unmarked numbers belong to inactive results. The source made the active and inactive calls. The calls were made as follows: active = growth percent below 10; inactive = the rest.

With `Cc1c(C)c([N+](=O)[O-])c(C)c([N+](=O)[O-])c1C`, the growth was 104% with DU-145 prostate; 111% in the assay with MALME-3M melanoma; 101% in the assay on MDA-MB-231 breast; 108% in the assay on RXF 393 renal; 106% in the assay with SF-268 CNS; 97.6% in the assay with SF-295 CNS. For the same compound, the growth with SF-539 CNS was 107%; with UACC-257 melanoma it was 105%; in the assay with M14 melanoma it was 108%.
As for `COc1cc(C2C3=C(COC3=O)N(CCO)c3cc4c(cc32)OCO4)cc(OC)c1OC` (configuration not stated), the growth in the assay on DU-145 prostate is 5.4% (active); with MALME-3M melanoma, 56.3%; with MDA-MB-231 breast it was -1.03% (active); in the assay with RXF 393 renal, -5.54% (active); in the assay with SF-268 CNS it was 41.3%; in the assay on SF-295 CNS it was 21.4%. In addition, the growth in the assay on SF-539 CNS is -51.6% (active); in the assay on UACC-257 melanoma, 60.8%; in the assay on M14 melanoma it was -19.6% (active).
Take `CCc1ccc(-c2cn3ccnc3c(-c3ccc4ncn(Cc5ccccc5)c4c3)n2)cc1`: the growth with DU-145 prostate was 80.9%; in the assay on MALME-3M melanoma, 115%; in the assay with MDA-MB-231 breast, 56.8%; with RXF 393 renal it was 69.3%; in the assay with SF-268 CNS, 69.5%; in the assay on SF-295 CNS, 48.8%. Further, the values for the growth in the assay with SF-539 CNS, with UACC-257 melanoma and in the assay on M14 melanoma were 78.8%, 103% and 63.6%, respectively.
Turning to `COc1cc(NCCCCCNC(C)(C)C)c2ncccc2c1`, the growth is 112% in the assay with DU-145 prostate; 107% in the assay with MALME-3M melanoma; 89.8% in the assay with MDA-MB-231 breast; 97.4% in the assay with RXF 393 renal; 105% in the assay on SF-268 CNS; 77.5% with SF-295 CNS. Further, the growth in the assay with SF-539 CNS was 99.7%; in the assay with UACC-257 melanoma, 133%; in the assay on M14 melanoma, 104%.
Regarding `CC(=O)[C@H]1CCC/C=C/[C@@H]2C[C@H](O)C[C@H]2[C@H](O)/C=C/C(=O)O1`, the growth in the assay with DU-145 prostate is 25.4%; in the assay with MALME-3M melanoma it was -11.5% (active); in the assay on MDA-MB-231 breast it was -34.3% (active); with RXF 393 renal it was -32.8% (active); in the assay with SF-268 CNS it was 12.3%; in the assay with SF-295 CNS it was 3% (active). The growth with SF-539 CNS is 18.5%; with UACC-257 melanoma, 24.1%; in the assay on M14 melanoma, 5.74% (active).
For the compound `Cc1cc(Cl)nc(N(CCNc2ccnc3cc(Cl)ccc23)Cc2ccccn2)n1`, the growth with DU-145 prostate is 73%; in the assay on MALME-3M melanoma, 100%; in the assay on MDA-MB-231 breast, 57.2%; in the assay with RXF 393 renal, 59.1%; in the assay on SF-268 CNS, 83.4%; with SF-295 CNS it was 80.4%. The growth is 6.88% (active) in the assay with SF-539 CNS, 68.1% with UACC-257 melanoma and 62.5% in the assay on M14 melanoma.
As for `C=C(C)[C@@H]1CC[C@]2(C(=O)N3CCN(C)CC3)CC[C@]3(C)[C@H](CC[C@@H]4[C@@]5(C)CC[C@H](O)C(C)(C)[C@@H]5CC[C@]43C)[C@@H]12`, the growth was -57.3% (active) with DU-145 prostate; -73.1% (active) in the assay on MALME-3M melanoma; -63.4% (active) in the assay with MDA-MB-231 breast; -91.6% (active) with RXF 393 renal; -74.8% (active) in the assay on SF-268 CNS; -86.9% (active) in the assay with SF-295 CNS. Moreover, the growth is -74.3% (active) with SF-539 CNS, -88.5% (active) with UACC-257 melanoma and -86.4% (active) in the assay with M14 melanoma.
On to `CC(C)(C)c1cc(C=O)cc(C(C)(C)C)c1O`, for which the growth in the assay with DU-145 prostate is 103%; in the assay with MALME-3M melanoma it was 101%; in the assay on MDA-MB-231 breast, 87.5%; in the assay with RXF 393 renal, 104%; in the assay on SF-268 CNS, 96.6%; in the assay on SF-295 CNS, 112%. The growth in the assay with SF-539 CNS is 102%; in the assay on UACC-257 melanoma it was 102%; with M14 melanoma, 101%.
On to `c1ccc(Cn2cnc3ccc(-c4nc(-c5ccc6c(c5)ncn6C5CCCCC5)cn5ccnc45)cc32)cc1`, for which the growth with DU-145 prostate was -28.2% (active); with MALME-3M melanoma, -15.4% (active); with MDA-MB-231 breast, -70.1% (active); in the assay with RXF 393 renal it was -76.9% (active); in the assay on SF-268 CNS, -0.106% (active); in the assay on SF-295 CNS, -81.4% (active). Besides, the results for the growth in the assay on SF-539 CNS, in the assay on UACC-257 melanoma and in the assay on M14 melanoma were -77.6% (active), -32.7% (active) and -4.44% (active), respectively.
In the case of `C#Cc1cccc(NC(=O)Nc2cccc(NC(=O)CCl)c2)c1`, the growth is 44.4% [8.25 µM] in the assay with DU-145 prostate; -50.2% [8.25 µM] (active) in the assay with MALME-3M melanoma; -61% [8.25 µM] (active) with MDA-MB-231 breast; -48.7% [8.25 µM] (active) in the assay on RXF 393 renal; -2.2% [8.25 µM] (active) in the assay on SF-268 CNS; 45% [8.25 µM] with SF-295 CNS. In addition, the growth with SF-539 CNS is -95.2% [8.25 µM] (active); in the assay on UACC-257 melanoma, 48.7% [8.25 µM]; with M14 melanoma it was 6.26% [8.25 µM] (active).
`COc1ccc(/C=C2\COc3ccc(-c4ccccc4)cc3C2=O)c(OC)c1`: the growth in the assay on DU-145 prostate was 102%; in the assay on MALME-3M melanoma, 91.6%; in the assay on MDA-MB-231 breast it was 93%; in the assay with RXF 393 renal, 83%; in the assay with SF-268 CNS, 97.7%; in the assay on SF-295 CNS, 190%. The growth is 97.3% with SF-539 CNS, 82.8% in the assay with UACC-257 melanoma and 92.6% in the assay on M14 melanoma.
For the compound `CC(=O)[C@@H]1CC[C@]2(C(N)=O)CC[C@]3(C)[C@H](CC[C@@H]4[C@@]5(C)CCCNC(C)(C)[C@@H]5CC[C@]43C)[C@@H]12`, the growth with DU-145 prostate is 91.6%; in the assay with MALME-3M melanoma it was 90%; in the assay with MDA-MB-231 breast it was 106%; in the assay on RXF 393 renal, 69.5%; with SF-268 CNS, 80.2%; in the assay with SF-295 CNS, 86.6%. Further, the growth with SF-539 CNS was 90.1%; with UACC-257 melanoma, 94.4%; with M14 melanoma, 77.5%.
For `O=C1c2c(c3c4cccc(F)c4[nH]c3c3ccc4ccccc4c23)C(=O)N1O`, the growth with DU-145 prostate is 55.1%; in the assay with MALME-3M melanoma, 76.8%; in the assay with MDA-MB-231 breast, 70.8%; in the assay with RXF 393 renal, 46.9%; in the assay with SF-268 CNS, 32.5%; in the assay with SF-295 CNS it was 47.9%. In addition, the results for the growth in the assay with SF-539 CNS, in the assay with UACC-257 melanoma and in the assay on M14 melanoma were 40.4%, 67.5% and 38.3%, respectively.
